Experimental data from the supplement of paper PMC3150612.
± gives the standard deviation of the averaged measurements.

Legend:
Drosophila melanogaster [1] = assay: olfactory response index (dipstick assay) (fraction of flies (RI; 1 aversion, 0.5 indifferent, 0 attraction)); higher = stronger aversion to the odorant; conditions: odorant concentration: 1% v/v, male
Drosophila melanogaster [2] = assay: as above; conditions: odorant concentration: 1% v/v, female
[3] = genotype (tubulin-GAL4 x UAS-RNAi line; control = progenitor): A5
[4] = genotype (tubulin-GAL4 x UAS-RNAi line; control = progenitor): control
[5] = genotype (tubulin-GAL4 x UAS-RNAi line; control = progenitor): obp 18a
[6] = genotype (tubulin-GAL4 x UAS-RNAi line; control = progenitor): obp 22a
[7] = genotype (tubulin-GAL4 x UAS-RNAi line; control = progenitor): obp 28a
[8] = genotype (tubulin-GAL4 x UAS-RNAi line; control = progenitor): obp 56a
[9] = genotype (tubulin-GAL4 x UAS-RNAi line; control = progenitor): obp 56c
[10] = genotype (tubulin-GAL4 x UAS-RNAi line; control = progenitor): obp 56f
[11] = genotype (tubulin-GAL4 x UAS-RNAi line; control = progenitor): obp 57a
[12] = genotype (tubulin-GAL4 x UAS-RNAi line; control = progenitor): obp 57b
[13] = genotype (tubulin-GAL4 x UAS-RNAi line; control = progenitor): obp 58c
[14] = genotype (tubulin-GAL4 x UAS-RNAi line; control = progenitor): obp 59a
[15] = genotype (tubulin-GAL4 x UAS-RNAi line; control = progenitor): obp 83a
[16] = genotype (tubulin-GAL4 x UAS-RNAi line; control = progenitor): obp 83c
[17] = genotype (tubulin-GAL4 x UAS-RNAi line; control = progenitor): obp 93a
[18] = genotype (tubulin-GAL4 x UAS-RNAi line; control = progenitor): obp 99b
[19] = genotype (tubulin-GAL4 x UAS-RNAi line; control = progenitor): obp 56h
[20] = genotype (tubulin-GAL4 x UAS-RNAi line; control = progenitor): obp 58b

| SMILES | olfactory response index (Drosophila melanogaster [1]; [3]) | olfactory response index (Drosophila melanogaster [1]; [4]) | olfactory response index (Drosophila melanogaster [1]; [5]) | olfactory response index (Drosophila melanogaster [1]; [6]) | olfactory response index (Drosophila melanogaster [1]; [7]) | olfactory response index (Drosophila melanogaster [1]; [8]) | olfactory response index (Drosophila melanogaster [1]; [9]) | olfactory response index (Drosophila melanogaster [1]; [10]) | olfactory response index (Drosophila melanogaster [1]; [11]) | olfactory response index (Drosophila melanogaster [1]; [12]) | olfactory response index (Drosophila melanogaster [1]; [13]) | olfactory response index (Drosophila melanogaster [1]; [14]) | olfactory response index (Drosophila melanogaster [1]; [15]) | olfactory response index (Drosophila melanogaster [1]; [16]) | olfactory response index (Drosophila melanogaster [1]; [17]) | olfactory response index (Drosophila melanogaster [1]; [18]) | olfactory response index (Drosophila melanogaster [1]; [19]) | olfactory response index (Drosophila melanogaster [2]; [3]) | olfactory response index (Drosophila melanogaster [2]; [4]) | olfactory response index (Drosophila melanogaster [2]; [5]) | olfactory response index (Drosophila melanogaster [2]; [6]) | olfactory response index (Drosophila melanogaster [2]; [7]) | olfactory response index (Drosophila melanogaster [2]; [8]) | olfactory response index (Drosophila melanogaster [2]; [9]) | olfactory response index (Drosophila melanogaster [2]; [10]) | olfactory response index (Drosophila melanogaster [2]; [11]) | olfactory response index (Drosophila melanogaster [2]; [12]) | olfactory response index (Drosophila melanogaster [2]; [20]) | olfactory response index (Drosophila melanogaster [2]; [13]) | olfactory response index (Drosophila melanogaster [2]; [14]) | olfactory response index (Drosophila melanogaster [2]; [15]) | olfactory response index (Drosophila melanogaster [2]; [16]) | olfactory response index (Drosophila melanogaster [2]; [17]) | olfactory response index (Drosophila melanogaster [2]; [18]) | olfactory response index (Drosophila melanogaster [2]; [19]) |
| --- | --- | --- | --- | --- | --- | --- | --- | --- | --- | --- | --- | --- | --- | --- | --- | --- | --- | --- | --- | --- | --- | --- | --- | --- | --- | --- | --- | --- | --- | --- | --- | --- | --- | --- | --- |
| CCC=O [propanal] | 0.408 ± 0.047 | 0.158 ± 0.045 | 0.029 ± 0.031 | 0.1 ± 0.017 | 0.165 ± 0.13 | 0.111 ± 0.025 | 0.0917 ± 0.11 | 0.119 ± 0.083 | 0.0926 ± 0.076 | 0.254 ± 0.19 | 0.0938 ± 0.037 | 0.498 ± 0.047 | 0.164 ± 0.14 | 0.238 ± 0.095 | 0.289 ± 0.13 | 0.112 ± 0.019 | 0.233 ± 0.08 | 0.637 ± 0.17 | 0.467 ± 0.19 | 0.4 ± 0.18 | 0.583 ± 0.12 | 0.523 ± 0.039 | 0.24 ± 0.21 | 0.479 ± 0.049 | 0.333 ± 0.22 | 0.572 ± 0.086 | 0.66 ± 0.036 | 0.625 ± 0.097 | 0.305 ± 0.24 | 0.611 ± 0.11 | 0.312 ± 0.14 | 0.662 ± 0.086 | 0.688 ± 0.087 | 0.461 ± 0.039 | 0.356 ± 0.19 |
| C=C(C)[C@H]1CC=C(C)C(=O)C1 [(S)-carvone] | 0.57 ± 0.068 | 0.456 ± 0.062 | 0.22 ± 0.068 | 0.372 ± 0.058 | 0.384 ± 0.14 | 0.142 ± 0.051 | 0.186 ± 0.057 | 0.525 ± 0.15 | 0.277 ± 0.15 | 0.4861 ± 0.0015 | 0.468 ± 0.1 | 0.657 ± 0.13 | 0.304 ± 0.27 | 0.555 ± 0.19 | 0.382 ± 0.14 | 0.171 ± 0.066 | 0.504 ± 0.17 | 0.729 ± 0.063 | 0.65 ± 0.074 | 0.558 ± 0.053 | 0.775 ± 0.06 | 0.651 ± 0.073 | 0.357 ± 0.1 | 0.678 ± 0.2 | 0.676 ± 0.1 | 0.613 ± 0.085 | 0.73 ± 0.15 | 0.49 ± 0.07 | 0.597 ± 0.064 | 0.739 ± 0.031 | 0.589 ± 0.045 | 0.398 ± 0.079 | 0.715 ± 0.056 | 0.468 ± 0.041 | 0.683 ± 0.086 |
| CC(=O)c1ccccc1 [acetophenone] | 0.629 ± 0.048 | 0.394 ± 0.035 | 0.26 ± 0.13 | 0.231 ± 0.17 | 0.419 ± 0.18 | 0.275 ± 0.14 | 0.265 ± 0.077 | 0.655 ± 0.15 | 0.332 ± 0.051 | 0.318 ± 0.13 | 0.578 ± 0.18 | 0.533 ± 0.14 | 0.745 ± 0.16 | 0.066 ± 0.075 | 0.242 ± 0.12 | 0.326 ± 0.023 | 0.657 ± 0.11 | 0.747 ± 0.024 | 0.69 ± 0.11 | 0.588 ± 0.13 | 0.67 ± 0.066 | 0.656 ± 0.078 | 0.503 ± 0.066 | 0.602 ± 0.057 | 0.801 ± 0.055 | 0.668 ± 0.1 | 0.629 ± 0.053 | 0.621 ± 0.061 | 0.562 ± 0.14 | 0.717 ± 0.05 | 0.45 ± 0.15 | 0.631 ± 0.082 | 0.69 ± 0.067 | 0.376 ± 0.15 | 0.489 ± 0.037 |
| C=C(C)[C@@H]1CC=C(C)C(=O)C1 [(R)-carvone] | 0.627 ± 0.12 | 0.163 ± 0.067 | 0.206 ± 0.16 | 0.34 ± 0.1 | 0.499 ± 0.09 | 0.396 ± 0.16 | 0.158 ± 0.14 | 0.201 ± 0.076 | 0.207 ± 0.1 | 0.378 ± 0.18 | 0.24 ± 0.096 | 0.541 ± 0.14 | 0.422 ± 0.069 | 0.146 ± 0.12 | 0.472 ± 0.21 | 0.233 ± 0.12 | 0.306 ± 0.22 | 0.747 ± 0.074 | 0.712 ± 0.019 | 0.484 ± 0.18 | 0.5 ± 0.16 | 0.662 ± 0.12 | 0.532 ± 0.2 | 0.712 ± 0.2 | 0.616 ± 0.13 | 0.582 ± 0.15 | 0.685 ± 0.13 | 0.622 ± 0.14 | 0.684 ± 0.077 | 0.711 ± 0.059 | 0.535 ± 0.06 | 0.655 ± 0.11 | 0.708 ± 0.16 | 0.676 ± 0.022 | 0.615 ± 0.14 |
| COC(=O)c1ccccc1O [methyl salicylate] | 0.331 ± 0.2 | 0.13 ± 0.099 | 0.0711 ± 0.077 | 0.179 ± 0.09 | 0.249 ± 0.1 | 0.161 ± 0.056 | 0.181 ± 0.16 | 0.173 ± 0.11 | 0.038 ± 0.036 | 0.193 ± 0.15 | 0.159 ± 0.068 | 0.368 ± 0.047 | 0.225 ± 0.13 | 0.14 ± 0.032 | 0.294 ± 0.18 | 0.108 ± 0.042 | 0.147 ± 0.04 | 0.49 ± 0.19 | 0.558 ± 0.091 | 0.114 ± 0.14 | 0.486 ± 0.086 | 0.384 ± 0.081 | 0.523 ± 0.13 | 0.27 ± 0.14 | 0.295 ± 0.068 | 0.356 ± 0.1 | 0.384 ± 0.23 | 0.287 ± 0.066 | 0.381 ± 0.22 | 0.616 ± 0.093 | 0.454 ± 0.19 | 0.654 ± 0.066 | 0.491 ± 0.02 | 0.308 ± 0.16 | 0.63 ± 0.22 |
| CCCCCC(C)=O [2-heptanone] | 0.365 ± 0.086 | 0.0673 ± 0.066 | 0.32 ± 0.1 | 0.304 ± 0.1 | 0.331 ± 0.084 | 0.185 ± 0.082 | 0.239 ± 0.077 | 0.395 ± 0.14 | 0.214 ± 0.038 | 0.368 ± 0.13 | 0.328 ± 0.063 | 0.444 ± 0.12 | 0.339 ± 0.11 | 0.352 ± 0.13 | 0.345 ± 0.26 | 0.138 ± 0.044 | 0.393 ± 0.17 | 0.49 ± 0.16 | 0.483 ± 0.17 | 0.409 ± 0.092 | 0.417 ± 0.12 | 0.526 ± 0.081 | 0.392 ± 0.12 | 0.494 ± 0.073 | 0.452 ± 0.21 | 0.718 ± 0.062 | 0.571 ± 0.15 | 0.277 ± 0.015 | 0.272 ± 0.051 | 0.598 ± 0.13 | 0.4 ± 0.15 | 0.537 ± 0.17 | 0.443 ± 0.18 | 0.28 ± 0.017 | 0.513 ± 0.22 |
| CC(C)=CCC/C(C)=C/CO [geraniol] | 0.228 ± 0.033 | 0.136 ± 0.091 | 0.0872 ± 0.11 | 0.0901 ± 0.081 | 0.177 ± 0.1 | 0.188 ± 0.086 | 0.174 ± 0.038 | 0.175 ± 0.023 | 0.0811 ± 0.02 | 0.0917 ± 0.055 | 0.114 ± 0.049 | 0.441 ± 0.039 | 0.159 ± 0.025 | 0.183 ± 0.099 | 0.412 ± 0.13 | 0.141 ± 0.11 | 0.197 ± 0.18 | 0.71 ± 0.16 | 0.492 ± 0.12 | 0.371 ± 0.15 | 0.367 ± 0.018 | 0.605 ± 0.03 | 0.581 ± 0.099 | 0.295 ± 0.025 | 0.468 ± 0.18 | 0.406 ± 0.12 | 0.504 ± 0.032 | 0.591 ± 0.17 | 0.19 ± 0.12 | 0.565 ± 0.091 | 0.442 ± 0.07 | 0.414 ± 0.034 | 0.593 ± 0.061 | 0.35 ± 0.23 | 0.406 ± 0.18 |
